Source: PubChem BioAssay (National Center for Advancing Translational Sciences (NCATS))
SW480 rereplic = A quantitative high throughput screen for small molecules that induce DNA re-replication in SW480 colon adenocarcinoma cells; SW480 DNA re-replication, Hoechst DNA content imaging, 48 h; Potency, µM (top dose mostly 46.1 µM), hits mostly activators; actives 1.8% (n = 340,000); AID 624297, 2012; also: nearly all actives have a fitted effect of over 55% in size
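Per well, 250 cells were exposed to pinned compound for 48 hr. Nuclear DNA was visualised with Hoechst (40 min, 37 C) and total object intensity recorded by fluorescence scanning.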
ATXN viability = Viability Counterscreen for Primary qHTS for Inhibitors of ATXN expression | S2 cells (HEK-293 line with an ATXN2-luciferase reporter) viability, CellTiter-Fluor protease fluorescence, 24 h | Potency, µM (highest dose often 56.7 µM), hits mostly cytotoxic | actives 0.49% (n = 400,000) | AID 651635, 2014; also: nearly all actives have a fitted effect of over 40% in size
IL1B secr inh = qHTS for Inhibitors of Inflammasome Signaling: IL-1-beta AlphaLISA Primary Screen. actives 4.7% (n = 360,000). AID 743279, 2014. THP-1 LPS/ATP IL-1B secretion, AlphaLISA, 16 h; hits give low values. activity change, % at 57.5 µM; in the data active = activity change below about -50%; inconclusive = mostly about -30% to -49%
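Secreted IL-1B measured by AlphaLISA bead assay after 16 h compound exposure of THP-1 cells; compounds (final up to 57.5 uM) added 1 h before LPS (250 ng/mL) and ATP (1.25 mM) stimulation; lower signal means less secretion.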
PINK1 expr mod = A Quantitative High throughput Screen to Identify Chemical Modulators of PINK1 Expression | PINK1 immunofluorescence, high-content cytometry, 24 h | Potency, µM (doses to about 76.6 µM), hits mostly activators | actives 0.2% (n = 410,000) | AID 624263, 2012; active = well fitted activation curve with a large enough effect; inconclusive = small, poorly fitted or top-dose-only effect; cell line not stated here; also: nearly all actives have a fitted effect of over 65% in size
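Fluorescence from anti-PINK1 antibody, together with nuclear and cell stains, was scanned on a laser-scanning cytometer. Before staining, stable-line cells were incubated 24 hours with compounds at 5 concentrations; primary antibody 12 h at 10 degrees C.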
ATXN2 expr inh = Primary qHTS for Inhibitors of ATXN expression; HEK-293 ATXN2-luciferase reporter, luminescence, 24 h; Potency, µM (highest dose often 57 µM), hits mostly inhibitors; actives 0.72% (n = 360,000); AID 1745845, 2022; also: nearly all actives have a fitted effect of over 55% in size
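qHTS (up to 57 uM final) was run with 24 h compound exposure of reporter cells at 37 °C. Each well was multiplexed: SteadyGlo luminescence measured ATXN2-luciferase expression after a fluorogenic Gly-Phe-AFC viability readout (25 uM final).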
MCF10A rerep = A quantitative high throughput screen for small molecules that induce DNA re-replication in MCF 10a normal breast cells; MCF 10A DNA re-replication, Hoechst nuclear intensity, 48 h; Potency, µM (highest dose often 46.1 µM), actives largely listed as activators; actives 2.9% (n = 350,000); also: nearly all actives have a fitted effect of over 50% in size
Of the large screens only hits and unclear results are named; the others gave an inactive call. A selection: hits, their analogues and other compounds. The true share with any hit is near 7.1%. Unless noted, calls follow the shape of the dose curve; as a rule, active = well fitted curve in the direction sought with a large enough effect; inconclusive = small, poorly fitted or top-dose-only effect, or another doubt; inactive = no such curve, though single readings can be large; an effect the other way counts as inactive or inconclusive.

CCOc1cc(/C=N/O)cc(Br)c1OCc1ccc(Cl)cc1	SW480 rereplic inconclusive, IL1B secr inh -78, ATXN2 expr inh inconclusive, MCF10A rerep 11µM
Cc1ccc(C)c(NS(=O)(=O)c2cc(C(N)=O)ccc2C)c1	none
Cc1ccc(SC[C@H](c2ccccc2)N2CCN(CCc3ccccc3)CCC2=O)cc1	PINK1 expr mod inconclusive, MCF10A rerep 8.2µM
Cc1ccc(C(=O)NCCn2c(N)c(C#N)c3nc4ccccc4nc32)cc1	SW480 rereplic 21µM, PINK1 expr mod inconclusive, MCF10A rerep inconclusive
COc1cccc(/C=C/c2ccc3ccccc3[n+]2C)c1OC	none (no result: SW480 rereplic, ATXN viability, IL1B secr inh, ATXN2 expr inh, MCF10A rerep)
O=C(Nc1ccc2[nH]c(=O)[nH]c2c1)c1ccc([N+](=O)[O-])o1	SW480 rereplic 2.9µM, ATXN viability inconclusive, IL1B secr inh inconclusive, MCF10A rerep 5.8µM
C/C(=N\NC(=O)CSCc1ccc([N+](=O)[O-])cc1)c1ccccc1O	SW480 rereplic inconclusive, ATXN viability inconclusive, ATXN2 expr inh 18µM
COc1ccc(N2CCN(c3ncnc4scc(-c5ccc(F)cc5)c34)CC2)cc1	SW480 rereplic inconclusive, IL1B secr inh inconclusive, MCF10A rerep inconclusive
CC1(C)CC[C@]2(C(=O)O)CC[C@]3(C)C(=CC[C@@H]4[C@@]5(C)CC[C@H](O[C@@H]6O[C@H](C(=O)O)[C@@H](O)[C@H](O[C@@H]7OC[C@H](O)[C@H](O)[C@H]7O)[C@H]6O)C(C)(C)[C@@H]5CC[C@]43C)[C@@H]2C1	SW480 rereplic inconclusive, ATXN viability 11µM, IL1B secr inh -110, ATXN2 expr inh 11µM, MCF10A rerep inconclusive
O=C(c1cc(F)c(F)c(F)c1F)N1CCN(Cc2ccc3c(c2)OCO3)CC1	none
COc1ccccc1C(CCN(Cc1cccs1)C(C)=O)c1ccco1 (configuration not stated)	IL1B secr inh -98
O=[N+]([O-])c1cccc(N/N=C/c2cc([N+](=O)[O-])ccc2O)c1	MCF10A rerep inconclusive
Cc1ccc(N=C2C(=O)Nc3ccc(Br)cc32)cc1	SW480 rereplic inconclusive, MCF10A rerep inconclusive
COc1ccc(NC(=S)Nc2cccc3ccccc23)cc1OC	none
Cc1ccc(OCCN2CCN(c3nc(NCc4ccco4)c4ccccc4n3)CC2)cc1	SW480 rereplic inconclusive, IL1B secr inh -60.4, MCF10A rerep 14.6µM
COCc1c(C(=O)N2CCCC(C)C2)cnn1-c1nccc(-c2cc(C)sc2C)n1 (configuration not stated)	none (no result: SW480 rereplic, IL1B secr inh, ATXN2 expr inh, MCF10A rerep)
CCCCN(C)C(=O)c1ccc(Nc2nc(C(N)Cc3ccc(C(F)(F)F)cc3)cs2)nc1 (configuration not stated)	ATXN viability 32µM (no result: SW480 rereplic, MCF10A rerep)
COCCNC(=O)c1sc2ncn(CC(=O)Nc3ccc(C)c(Cl)c3)c(=O)c2c1C	none (no result: ATXN2 expr inh)
CCN1CCN(c2nc(-c3ccccc3)c3ccccc3n2)CC1	SW480 rereplic 21µM, IL1B secr inh inconclusive, MCF10A rerep 15µM
CC(=O)Nc1ccc(-c2ccnc3c2CC(C)(C(=O)Nc2ccc(Cl)cc2)O3)cc1 (configuration not stated)	IL1B secr inh -53, ATXN2 expr inh inconclusive (no result: SW480 rereplic, MCF10A rerep)
CC(C)C(=O)N1CCN(c2ccc([N+](=O)[O-])c(NC(C)c3ccccc3)c2)CC1 (configuration not stated)	IL1B secr inh -64, MCF10A rerep inconclusive
CC(=O)N/C(=C\c1ccccc1)C(=O)OC(C)C(=O)NCc1ccccc1 (configuration not stated)	none
Cc1ccc(-c2nnc(Nc3ccccc3)o2)cc1	ATXN2 expr inh 22µM (no result: PINK1 expr mod)
CC1(C)OC(=O)Nc2ccc(Br)cc21	none (no result: SW480 rereplic, IL1B secr inh, PINK1 expr mod, MCF10A rerep)
Fc1ccc(Nc2c3c(nc4ccccc24)CCC3)cc1	SW480 rereplic inconclusive, ATXN viability inconclusive, IL1B secr inh -96, PINK1 expr mod inconclusive
OCc1ccccc1SSc1ccccc1CO	SW480 rereplic inconclusive, ATXN viability inconclusive, IL1B secr inh -99, ATXN2 expr inh inconclusive, MCF10A rerep 18µM
O=C(Nc1ccccc1Br)C1CC(=O)N(c2ccc3c4c(cccc24)CC3)C1 (configuration not stated)	SW480 rereplic inconclusive, IL1B secr inh inconclusive, MCF10A rerep 21µM
FC(F)Sc1ccc(NC(=S)NCC2CCCCC2)cc1	SW480 rereplic inconclusive, ATXN viability inconclusive, IL1B secr inh -92, PINK1 expr mod inconclusive, ATXN2 expr inh inconclusive, MCF10A rerep inconclusive
COC(=O)c1ccc(/C=C/c2c(-c3ccsc3)sc3ccccc23)cc1	SW480 rereplic 4.11µM, MCF10A rerep 16.4µM
COc1cc(C2c3cc4c(cc3OC(Nc3ccc(C(=O)O)cc3)C2C)OCO4)cc(OC)c1OC (configuration not stated)	SW480 rereplic 0.65µM, ATXN viability inconclusive, MCF10A rerep 1.3µM
Cc1cc(=O)n(CCO)c(O)c1C#N	none
CCOc1ccc(CNC(=O)c2cc3c(=O)n(Cc4cccs4)ccc3nc2C)cc1	none (no result: SW480 rereplic, ATXN viability, IL1B secr inh, ATXN2 expr inh, MCF10A rerep)
COc1ccc(OC)c(N/C=C/C(=O)c2ccccc2)c1	MCF10A rerep inconclusive
Cc1cnc2c(c1SCC(=O)Nc1ccc(F)cc1F)c(=O)n(C)c(=O)n2C	none (no result: SW480 rereplic, IL1B secr inh, MCF10A rerep)
O=[N+]([O-])c1cccnc1N/N=C/c1ccccc1O	SW480 rereplic 0.82µM, ATXN viability inconclusive
CC(=O)Nc1ccc(NC(=O)CSc2nnc(-c3ccc4c(c3)OCO4)o2)cc1	none
CCOC(=O)N1CCN(C(=O)c2ccc(CSc3ccc(Cl)cc3)cc2)CC1	ATXN viability inconclusive, IL1B secr inh -80
CCOC(=O)C(C)Oc1cccc2c(=O)n(CC(=O)NCc3ccc(F)cc3)ccc12 (configuration not stated)	SW480 rereplic inconclusive, ATXN viability inconclusive, MCF10A rerep inconclusive (no result: ATXN2 expr inh)
CCOC(=O)c1ccc(NC(=O)CC2Nc3ccccc3NC2=O)cc1 (configuration not stated)	none (no result: SW480 rereplic, ATXN viability, IL1B secr inh, MCF10A rerep)
CCc1ccc(Cn2c(CNS(=O)(=O)c3ccc(F)c(Cl)c3)nc3cccnc32)cc1	none (no result: SW480 rereplic, ATXN viability, IL1B secr inh, ATXN2 expr inh, MCF10A rerep)
CCC(Sc1nnc2c3ccccc3n(CC)c2n1)C(=O)Nc1ccc(NC(C)=O)cc1 (configuration not stated)	none (no result: SW480 rereplic, ATXN viability, IL1B secr inh, ATXN2 expr inh, MCF10A rerep)
COCCCN(C(=S)Nc1cc(Cl)cc(Cl)c1)C(C)c1ccncc1 (configuration not stated)	IL1B secr inh -68.1, PINK1 expr mod inconclusive, MCF10A rerep inconclusive
CC1CCN(CCCCOc2ccccc2-c2ccccc2)CC1	SW480 rereplic inconclusive, ATXN viability inconclusive, IL1B secr inh -104.5, MCF10A rerep inconclusive
N#CC1=C(N)Oc2n[nH]c(-c3cccs3)c2C1c1ccsc1 (configuration not stated)	none
O=C(C#Cc1ccccc1)Nc1cccc(F)c1	SW480 rereplic inconclusive, ATXN viability inconclusive, IL1B secr inh -106, ATXN2 expr inh inconclusive, MCF10A rerep inconclusive
COc1ccc(-n2c(C)cc(C(=O)COc3ccc(C)nc3[N+](=O)[O-])c2C)cc1	SW480 rereplic inconclusive, ATXN viability inconclusive, MCF10A rerep 20.6µM
N=c1n(CC(=O)c2ccc([N+](=O)[O-])cc2)c2ccccc2n1Cc1ccccc1Cl	ATXN viability inconclusive, IL1B secr inh -59.9, ATXN2 expr inh inconclusive
Cc1ccc(OCCSc2nc3ccccc3n2CC(=O)N2CCOCC2)cc1	none (no result: SW480 rereplic, IL1B secr inh, MCF10A rerep)
O=C(NNS(=O)(=O)c1ccc(Cl)cc1)c1cc(-c2ccccc2)nc2ccccc12	none
Cc1cc(C)c(C(=O)Nc2ccc(Br)c(C(F)(F)F)c2)c(C)c1	SW480 rereplic inconclusive, ATXN viability inconclusive, PINK1 expr mod 13µM, ATXN2 expr inh inconclusive, MCF10A rerep 23µM
